# Most compounds without a hit are left out; they make up all but 2.9% or so of the library.
# EP2 antag: human EP2 receptor antagonists, primary screen, TR-FRET cAMP, C6 glioma cells | C6 glioma cells expressing human EP2; cells stimulated with saturating PGE2 | inhibition, % at 25 µM | hit rate 0.52% among 260,000 | AID 1422, 2008;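 active = percent inhibition above 40 after rounding to a whole number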;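 also: rat C6 glioma host cells with rolipram phosphodiesterase inhibitor present; the protocol text gives 20 µM as final concentration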
# Target sequence (P43116 whole entry, looked up): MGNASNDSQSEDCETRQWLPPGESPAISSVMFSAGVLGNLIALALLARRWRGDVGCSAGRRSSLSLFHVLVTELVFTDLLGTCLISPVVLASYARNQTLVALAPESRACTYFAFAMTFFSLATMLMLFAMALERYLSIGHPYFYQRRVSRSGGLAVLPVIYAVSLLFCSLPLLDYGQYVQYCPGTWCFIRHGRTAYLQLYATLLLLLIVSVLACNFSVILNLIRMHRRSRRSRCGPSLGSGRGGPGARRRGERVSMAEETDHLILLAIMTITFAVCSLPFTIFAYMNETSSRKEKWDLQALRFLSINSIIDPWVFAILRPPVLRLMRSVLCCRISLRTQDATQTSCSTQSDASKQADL
# SKN-1 block: suppressors of acrylamide-induced Pgst-4::GFP reporter in worms, primary screen, SKN-1 inhibitor project, whole organism, uHTS, GFP/RFP fluorescence ratio, strain VP596 | inhibition, % at 21.8 µM | hit rate 0.49% among 360,000 | C. elegans VP596 Pgst-4::GFP/RFP ratio, 24 h | AID 624304, 2012;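 active = interference check ratio from 0.5 to 1.5 plus GFP to RFP signal ratio inhibition reaching or exceeding a fixed threshold, cut at about 30% in these data, passing the limit was not always enough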
# PG9 Ab binder: binders of HIV-1 gp120 antibody PG9, primary screen, biochemical, TR-FRET; HIV-1 gp120 / PG9 antibody interaction; TR-FRET gp120-PG9 antibody binding; inhibition, % at 6.7 µM; hit rate 0.43% among 360,000; in the data active = inhibition above about 8.5%
# EP2 modulator: EP2 receptor modulators, cAMP readout, primary screen, cell-based, HTRF cAMP, PGE2 stimulation | Prostaglandin E2 receptor EP2 subtype (Homo sapiens), P43116 | EP2-expressing cells, cAMP HTRF FRET, PGE2 co-stimulation | induction, % at 25 µM | hit rate 0.83% among 260,000 | AID 940, 2007;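 active = compounds whose cAMP rise, as percent of the full-agonist control response, exceeds 60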;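 also: rat C6 glioma line stably carrying human EP2 under a CMV promoter; the protocol text gives 20 µM as final concentration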
# RAM network inh: inhibitors of the yeast RAM network, primary screen, dse1pr::URA3 reporter, 5-FOA selection; inhibition, % at 50 µM; hit rate 1.8% among 190,000; S. cerevisiae dse1pr::URA3 reporter, 5-FOA growth OD615, 2 d; analog-sensitive cbk1-as2 kinase mutant strain;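 active = inhibition above a set limit, 3 SD over mean compound inhibition, cut at about 8.4% in these data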;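 also: inhibition rescues growth on 5-FOA so higher OD means more RAM inhibition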
# NR1D1 modulator: modulators of Rev-erb alpha DNA binding, primary screen, biochemical, FITC-DNA, fluorescence polarization, uHTS. hit rate 0.79% among 370,000. Nuclear receptor subfamily 1 group D member 1 (Homo sapiens), P20393. activity, % at 10 µM. Rev-erbα–FITC-DNA binding, 90 min;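 active = activity above about 14%, limit read from the data; passing the limit was not always enough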
# A number is an active result; i = inactive; nt = no result given.
SMILES,EP2 antag,SKN-1 block,PG9 Ab binder,EP2 modulator,RAM network inh,NR1D1 modulator
N#Cc1cc2cc3c(cc2nc1SCC(=O)NCCc1ccccc1)OCCO3,i,nt,nt,73,nt,nt
O=C(Nc1ccccc1)c1cccc(S(=O)(=O)Oc2ccc([N+](=O)[O-])cc2)c1,i,i,i,i,10.1,i
CCCCOc1ccc(C(=O)OCC(=O)Nc2cc(C)c(C)cc2[N+](=O)[O-])cc1,i,i,i,i,11,i
Cc1ccc2c(c1)C(c1cc3ccccc3oc1=O)=NC(C)(C)C2,i,nt,nt,i,nt,nt
COc1ccc(C(=O)Nc2nnc(C)s2)cc1S(=O)(=O)N1CCOCC1,nt,i,i,nt,nt,i
CN(C)CCC(=O)[C@]1(O)CC[C@@H]2[C@H]3CC=C4C[C@@H](O)CC[C@]4(C)[C@@H]3CC[C@]21C,65,nt,nt,i,nt,nt
CC1CN(c2nc3c(c(=O)[nH]2)CCN(C(=O)C(C)C)C3)CC(C)O1 (configuration not stated),i,nt,nt,i,nt,nt
CN(C)C(=O)COC(=O)c1ccccc1Sc1ccccc1C#N,i,i,i,i,i,i
CC1(C)Cc2c(c(N3CCOCC3)nc3sc4c(NCc5ccccc5)nnnc4c23)CS1,i,i,i,i,8.7,i
O=S(=O)(/N=C(/Nc1nccs1)c1ccc(F)cc1)c1ccccc1,nt,i,i,nt,nt,i
O=C(N1CCCCC1)N1CCCC(c2ncncc2-c2ccncc2)C1 (configuration not stated),nt,nt,nt,i,nt,nt
CCOc1ccccc1N1C(=O)NC(=O)/C(=C/c2cn(C(C)=O)c3ccccc23)C1=O,i,nt,nt,i,nt,nt
Cc1nc(NCCNC(=O)c2cccc(F)c2)c2c3c(sc2n1)CCCC3,i,nt,nt,i,nt,nt
O=S(=O)(Nc1ccc(O)c(CN2CCCCC2)c1)c1ccccc1,i,i,i,i,i,i
Cc1cc2cc(C)c(NCCNC(=O)c3ccccc3)nc2cc1C,i,i,i,i,i,i
Cc1cc2cc3c(cc2n2c(=O)n(Cc4ccncc4)nc12)OCO3,nt,nt,nt,i,nt,nt
Cc1ccc(S(=O)(=O)N(C)CC(=O)OCC(=O)N2CCN(c3ccccc3)CC2)cc1,i,i,i,i,8.7,i
CCCCCC(=O)Nc1ccc(N2CCN(CC)CC2)c(Cl)c1,i,i,i,i,i,i
COCCN1C(=O)C(=O)/C(=C(\O)c2cccc(OC)c2)C1c1ccc(OC)c(OC)c1 (configuration not stated),i,nt,nt,i,nt,nt
Cc1ccc(-c2nnc(SCC(=O)N3CCCc4ccccc43)n2C)cc1,i,nt,nt,i,nt,nt
CC(C)N1CCN(c2ccncc2S(=O)(=O)N2CCCCC2)CC1,41.4,i,i,i,nt,i
Cc1cc(C)c2cc(CN(Cc3ccc4c(c3)OCO4)S(=O)(=O)c3ccccc3)c(=O)[nH]c2c1,i,nt,nt,i,nt,nt
COc1cccc(NC(=O)Nc2ccncc2)c1,i,i,i,i,i,i
COc1ccc(OC)c(NC(=O)C(=S)NC2CCCCC2)c1,i,i,i,i,8.7,i
COC(=O)c1ccc(Nc2cc(C)nc(-c3ccccc3O)n2)cc1,i,i,45,i,i,i
SMILES,EP2 antag,SKN-1 block,PG9 Ab binder,EP2 modulator,RAM network inh,NR1D1 modulator
Cc1cccn2c(/C=N/OCc3cccc(F)c3)c(-c3ccc(Cl)cc3)nc12,i,i,i,i,9.3,i
CCCc1cc(NCc2ccccn2)n2c(nc3ccccc32)c1C#N,i,i,i,i,11,i
Cc1cc(N2C(=O)C(O)=C(C(=O)c3cc4ccccc4o3)C2c2ccc([N+](=O)[O-])cc2)no1 (configuration not stated),nt,i,i,nt,nt,i
O=C1C2CCCN2S(=O)(=O)c2ccccc2N1Cc1cccnc1 (configuration not stated),nt,nt,nt,i,nt,nt
CCOC(=O)c1sc(NC(=O)CSc2nc3c(cc2C#N)CCCCCC3)c(C#N)c1C,i,i,i,i,i,i
CC(C)=CCc1c(O)cc(C)oc1=O,i,nt,nt,i,nt,nt
COc1ccc(/C(O)=C2/C(=O)C(=O)NC2c2cccc(F)c2)cc1OC (configuration not stated),i,nt,nt,i,nt,nt
COc1ccc2c3c([nH]c2c1)[C@H]1C[C@@H]2[C@H](C[C@@H](O)[C@H](OC)[C@H]2C(=O)O)CN1CC3,51,nt,nt,i,nt,nt
O=C(Nc1ccc(N2CCN(C(=O)c3cccs3)CC2)c(Cl)c1)c1cccc(F)c1,i,nt,nt,i,nt,nt
COc1ccc(Cn2ccc3ccc(-c4ccc5ccn(C(=O)c6ccccc6)c5c4)cc32)cc1,nt,nt,nt,nt,nt,i
Cc1ccc(S(=O)(=O)Oc2ccccc2/C=N/NC(N)=S)cc1,i,i,i,i,9.1,i
O=C(NNC(=O)c1ccc(Br)s1)c1cccc(S(=O)(=O)N2CCCC2)c1,nt,i,i,nt,nt,i
c1ccc(CN2COc3c(ccc4c5c(ccc34)CN(Cc3ccccc3)CO5)C2)cc1,42,nt,nt,i,nt,nt
O=C(O)[C@@H]1[C@H](C(=O)Nc2cccc3cccnc23)[C@@H]2CC[C@H]1O2,58,nt,nt,i,nt,nt
Cn1ncc(Cl)c(Oc2ccccc2)c1=O,i,i,nt,i,i,i
Cc1oc2c(c1C(=O)c1ccccc1)C(=O)C(=O)c1ccccc1-2,57.2,i,i,i,i,i
CCOC(=O)c1c(-c2ccc(C)o2)csc1NC(=S)NC(=O)c1ccc(F)cc1,i,i,i,i,11,i
N#Cc1ccc(-c2nc3c4ccccc4ccn3c2Cc2ccccc2C(F)(F)F)cc1,nt,42,i,nt,nt,i
Nc1ccc(C(=O)C(=O)c2ccc(N)cc2)cc1,i,i,i,i,nt,i
CCCCN(C)C(=O)c1oc2ccc(S(=O)(=O)N3CCCCCC3)cc2c1C,i,i,i,i,9.8,i
CCc1nn(CC(=O)NCc2cccc(OC)c2)c(=O)c2cc3oc(C)cc3n12,i,nt,nt,i,nt,nt
COC(=O)c1ccc(C2C(C(=O)Nc3ccccc3OC)=C(C)Nc3ncnn32)cc1 (configuration not stated),i,nt,nt,i,nt,nt
COC(=O)c1ccc(OC)c(CSc2nnc(COc3ccc(Cl)cc3)o2)c1,i,i,i,i,9.7,i
c1ccc(CCc2nc(-c3cccnc3)no2)cc1,i,i,i,i,i,i
CCc1ccc2[nH]c(=O)c(C(c3nnnn3C3CCCCC3)N3CCOCC3)cc2c1 (configuration not stated),i,nt,nt,i,nt,nt
N#C/C(=C/c1ccc(CNC(=O)C(=O)Nc2cc(Cl)cc(Cl)c2)o1)C(=O)NCc1cccnc1,i,i,i,i,8.6,i
CCOC(=O)C(C)(C)N(Cc1cccc(C)c1)S(=O)(=O)c1ccc(Cl)c([N+](=O)[O-])c1,i,i,i,i,11,i

# Screens deposited in PubChem BioAssay by several laboratories.
